From PubChem
NS1 inh – blocks influenza NS1 protein function. AID 2326. actives 0.4% (n = 270,000). Potency, µM (series often up to 46.1 µM), for inactives: at the top dose activity, positive = more growth; calls by dose curve; note: actives are rising curves; nearly all actives have a fitted effect of over 50% in size
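A cell-based growth assay was used: compounds that relieve NS1-induced slow growth of budding yeast raise OD600. Assay medium was yeast nitrogen base with ammonium sulphate and -URA supplement, pH 6.0, with 2% galactose.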
Sm TGR inh – inhibitors of Schistosoma mansoni thioredoxin glutathione reductase. Potency, µM (series often up to 114 µM), inactives show at the highest dose activity change, negative = inhibition, hits mostly inhibitors. Q962Y6. actives 3% (n = 360,000). AID 485364. purified TGR, DTNB reduction, TNB absorbance 405 nm; note: % is set by controls: 0 for no effect and ±100 for the full control effect; nearly all actives have a fitted effect of over 60% in size
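TGR 20 nM + NADPH 100 uM (dispensed conc.), cpd preinc 15 min RT; start with NADPH (500 uM addition) then DTNB (15 mM addition). Kinetic TNB absorbance, 405 nm filter. Four-parameter Hill fit across titration.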
TbPYK inhibitor – blocks Trypanosoma brucei pyruvate kinase; TbPYK enzyme, Kinase-Glo Plus ATP luminescence, 45 min; Potency, µM (series often up to 76.8 µM), for the others: at the top dose activity, negative = inhibition, usual class: inhibitors; actives 0.12% (n = 410,000); AID 624173; note: % is set by controls: 0 for no effect and ±100 for the full control effect; nearly all actives have a fitted effect of over 50% in size
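Readout: single end-point luminescence (Kinase-Glo Plus, 10 min). Reaction conditions were TbPYK/substrate plus 130 uM ADP, 45 min at RT, pH 7.2 TEA buffer. No-enzyme wells served as controls, and data were normalized before concentration-response fitting.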
LmPK inh – inhibitors of Leishmania mexicana pyruvate kinase | AID 1721 | purified LmPK, Kinase-Glo ATP luminescence, 1 h | actives 0.37% (n = 290,000) | Potency, µM (top dose mostly 57.5 µM), inactives show at the highest dose activity change, negative = inhibition, usual class: inhibitors; note: % is set by controls: 0 for no effect and ±100 for the full control effect
Target sequence (Q27686 whole entry, looked up): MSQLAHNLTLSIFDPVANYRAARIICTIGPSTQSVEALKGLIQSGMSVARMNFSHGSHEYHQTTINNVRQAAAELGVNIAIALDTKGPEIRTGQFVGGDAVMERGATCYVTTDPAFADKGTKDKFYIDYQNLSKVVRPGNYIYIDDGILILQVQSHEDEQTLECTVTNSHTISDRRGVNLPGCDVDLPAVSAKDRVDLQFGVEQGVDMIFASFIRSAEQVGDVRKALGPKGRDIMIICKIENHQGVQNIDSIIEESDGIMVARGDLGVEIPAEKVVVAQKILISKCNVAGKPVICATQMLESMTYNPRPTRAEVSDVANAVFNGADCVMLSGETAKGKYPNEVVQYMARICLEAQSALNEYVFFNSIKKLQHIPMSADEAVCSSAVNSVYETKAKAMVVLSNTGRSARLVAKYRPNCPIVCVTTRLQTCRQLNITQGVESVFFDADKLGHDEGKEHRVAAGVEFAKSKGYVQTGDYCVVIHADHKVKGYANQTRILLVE
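ATP generated from ADP (0.1 mM) and PEP (0.5 mM) by 0.1 nM LmPK over 1 h at room temperature (pH 7.2 imidazole buffer) was detected by coupled luciferase luminescence. Values were normalized to uninhibited and no-enzyme wells.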
FBPA Giardia inh – Giardia lamblia aldolase inhibition. A8B2U2. purified Giardia FBPA. Potency, µM (titrated, usually from 59.6 µM), without a hit: at the highest dose activity, negative = inhibition, usual class: inhibitors. actives 0.71% (n = 290,000). AID 2451; note: % is set by controls: 0 for no effect and ±100 for the full control effect; nearly all actives have a fitted effect of over 55% in size
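Giardia FBPA (40 nM reagent) was preincubated 10 min at RT with compound (up to 57.5 uM final), then substrate plus GAPDH/TPI/NAD/arsenate coupling system with diaphorase/resazurin was added; resorufin fluorescence (525/598 nm) was read after 20 min.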
RE007 growth inh – less growth of the S. pombe RE007 Vpr strain; S. pombe RE007 Vpr strain, BacTiter-Glo ATP luminescence, 24 h; Potency, µM (series often up to 92.2 µM), for the others: at the highest dose activity change, negative = less growth, most hits filed as inhibitors; actives 0.21% (n = 360,000); AID 651644; active = well fitted falling curve with a large enough effect; inconclusive = small, poorly fitted or top-dose-only effect; inactive = no such curve, though single readings can be large or run the other way; note: % is set by controls: 0 for no effect and ±100 for the full control effect; nearly all actives have a fitted effect of over 50% in size
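Fission yeast strain RE007, carrying one chromosomally integrated HIV-1 vpr copy, was seeded at OD 0.01 in PMG+AL medium with 23 nL pinned compound. After 24 h at 30 °C and 99% humidity, viability was read by BacTiter-Glo luminescence.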
Starred values were filed as active, the others as inactive; ? = inconclusive; . = no result given; [ ] = dose if it differs, or a comment. Hits are enriched below; roughly 3.5% of the tested compounds scored in any of these assays. Unless noted, calls come from the whole dose curve; as a rule, active = well fitted curve in the direction sought with a large enough effect; inconclusive = small, poorly fitted or top-dose-only effect, or another doubt; inactive = no such curve, though single readings can be large; an effect the other way counts as inactive or inconclusive. Potency is the fitted concentration of half-maximal effect.

SMILES	NS1 inh	Sm TGR inh	TbPYK inhibitor	LmPK inh	FBPA Giardia inh	RE007 growth inh
O=C(NNS(=O)(=O)c1ccccc1)c1cccc(F)c1	-27.0%	56.2µM*	9.7%	27.9%	-14.1%	11.7%
Cc1cc(C)c2sc(N3CCN(C(=O)C4CC4)CC3)nc2c1	.	3.5%	2.2%	.	.	.
COc1ccc(C(=O)Nc2ccccc2C(=O)N/N=C/c2ccco2)cc1	9.4%	2.7%	?	25.1µM*	-4.4%	17.8µM*
Cc1ccc(-c2nc(CS(=O)CC(=O)NCc3ccc(F)cc3)c(C)o2)cc1 (stereo not drawn)	?	-29.4%	-19.1%	5.0%	.	-7.7%
CCCCn1c(SCC(=O)Nc2ccc(OC)cc2)nc2ccc(N3CCOCC3)cc2c1=O	-17.9%	28.2µM*	.	3.6%	?	-5.8%[3.69 µM]
O=C(CSc1nc2ccccc2c(=O)[nH]1)N1CCN(S(=O)(=O)c2ccccc2)CC1	6.5%	22.2%	-3.2%	-1.7%	0.2%	-5.8%
CCOc1ccc(NC(=O)CSc2oc(-c3ccc(C)cc3)nc2S(=O)(=O)c2ccc(C)cc2)cc1	.	-4.2%	2.2%	.	.	.
CCS(=O)(=O)c1ncc(Cl)c(C(=O)Nc2c(C(=O)c3ccc(C)cc3)oc3ccccc23)n1	.	0.1%	-6.4%	.	.	.
Fc1ccc(-n2ncc3c(NCCCn4ccnc4)ncnc32)cc1	.	-6.2%	1.7%	.	.	.
O=C1CC(N2CCN(c3ccc(O)cc3)CC2)C(=O)N1c1ccc2c(c1)OCO2 (stereo not drawn)	2.9%	.	?	0.6%	?	-17.6%
O=C(C1=C(O)C(=O)N(CCCN2CCOCC2)C1c1ccncc1)c1cc2ccccc2o1 (stereo not drawn)	-11.3%	44.7µM*	.	0.6%	4.9%	.
CS(=O)(=O)N1N=C(c2ccco2)CC1c1cccc([N+](=O)[O-])c1 (stereo not drawn)	3.8%	44.7µM*	0.3%	8.7%	2.1%	12.2%
CCCN(CCC)S(=O)(=O)c1ccc(C(=O)N2CCn3c4c(c5cc(C)ccc53)CCCC42)cc1 (stereo not drawn)	.	7.1%	-2.0%	.	.	.
COc1ccc(C(=O)Nc2ccc(NC(=O)c3ccccn3)cn2)cc1	4.9%	-0.1%	9.8%	3.1%	0.1%	-17.8%
O=[n+]1c2c(n([O-])c3cc(Cl)ccc31)CCCC2	2.8%	-24.8%	-7.3%	-2.5%	-3.7%	-10.7%
O=c1oc2ccc3ccccc3c2cc1-c1nnc(Nc2cc(C(F)(F)F)ccc2Cl)s1	.	-2.5%	-9.6%	.	.	.
CCC1Sc2ccc(S(=O)(=O)CCC(=O)NCc3ccco3)cc2NC1=O (stereo not drawn)	-2.8%	31.6µM*	-6.5%	-2.9%	-2.6%	-7.1%
Cc1nn(C)c(C(=O)Sc2ccccc2)c1[N+](=O)[O-]	-60.8%	2.51µM*	-3.3%	-3.6%	-2.3%	?
Oc1ccc(COCc2ccccc2)c2cccnc12	-93.1%	35.5µM*	-8.0%	-8.2%	13.1%	?
CCCCn1c(Oc2cccc(C(=O)OC)c2)nc2c1c(=O)n(C)c(=O)n2C	.	7.2%	-20.8%	.	.	.
CN(/N=C/c1ccc(Br)o1)C1=NS(=O)(=O)c2ccccc21	.	44.7µM*	1.3%	-12.5%	0.4%	4.6%
c1ccc(-n2ncc3c(NCCN4CCOCC4)ncnc32)cc1	7.6%	-0.9%	-8.4%	-0.3%	-4.2%	10.1%
O=C(O)c1ccc(/C=N/N2CCN(C3c4ccccc4-c4ccccc43)CC2)cc1	0.5%	?	-15.4%	22.4µM*	-0.8%	17.4%
COc1cccc(C(=O)Oc2c(Sc3ccc(C)cc3)c(C)nn2C(C)(C)C)c1OC	.	2.8%	3.5%	.	.	.
CCN(CC)CCN1C(=O)C(O)=C(C(=O)c2cccs2)C1c1ccccn1 (stereo not drawn)	9.3%	?	-6.0%	0.6%	?	-8.5%
O=C(N/N=C/c1sc(=O)n(Cc2ccc(Br)cc2)c1Cl)c1ccco1	10.6%	44.7µM*	-6.2%	12.9%	.	-11.4%
COc1ccc(NC(=O)COC(=O)/C=C/C(=O)OCC(=O)Nc2ccc(OC)c(Cl)c2)cc1Cl	0.3%	?	-16.8%	0.8%	0.0%	.
O=C(CCl)Nc1cn(-c2ccccc2)nc1-c1ccc(F)cc1	.	31.6µM*	-0.1%	0.7%	-3.1%	-11.2%
CCCCSCCCNC(=O)CS(=O)Cc1nc(-c2cccc(C)c2)oc1C (stereo not drawn)	-3.4%	44.7µM*	.	-1.4%	10.2%	-10.9%[3.69 µM]
COC(=O)c1ccc(NC(=O)CC2C(=O)N(c3ccc(Cl)cc3)C(=O)N2Cc2cccs2)cc1 (stereo not drawn)	.	3.3%	-3.2%	.	.	.
